# Screening results from PubChem BioAssay.
# GALR2 agonist: GALR2 receptor agonists, primary screen, cell-based; 0.48% of 140,000 active; GALR2-expressing cells, agonist activation read-out; activation, % (no concentration beside the values); AID 803, 2007; in the data active = activation above about 5%, passing the limit was not always enough;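 also: 0% = vehicle buffer wells and 100% = reference agonist at full effect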
# PostGolgi yeast: phenotypic screen on post-Golgi transport, primary screen; post-Golgi transport phenotypic cell assay; inhibition, % at 10 µM; 0.9% of 98,000 active; AID 739, 2007;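 also: yeast cells grown in 1536-well plates; yeast grown about 18 h at 30C before absorbance read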
# S1P2 antag: human S1P2 receptor antagonists, primary screen, cell-based; Sphingosine 1-phosphate receptor 2 (Homo sapiens), O95136; inhibition, % at 5 µM; cell-based S1P2 antagonist assay, inhibition at 5 uM; 0.21% of 97,000 active; in the data active = inhibition above about 45%;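 also: CRE beta-lactamase reporter cells expressing human S1P2 stimulated with S1P; 0% = agonist at EC80 alone and 100% = agonist plus reference antagonist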
# Target sequence (O95136 whole entry, looked up): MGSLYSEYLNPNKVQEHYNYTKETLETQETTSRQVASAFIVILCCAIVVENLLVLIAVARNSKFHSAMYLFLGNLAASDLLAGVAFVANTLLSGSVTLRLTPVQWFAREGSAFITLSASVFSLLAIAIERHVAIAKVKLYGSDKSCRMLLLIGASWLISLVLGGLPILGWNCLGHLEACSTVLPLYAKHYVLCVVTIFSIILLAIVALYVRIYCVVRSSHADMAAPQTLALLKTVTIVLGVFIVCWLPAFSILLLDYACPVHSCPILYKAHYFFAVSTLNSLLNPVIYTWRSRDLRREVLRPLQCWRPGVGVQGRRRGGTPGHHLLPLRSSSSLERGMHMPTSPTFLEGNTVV
# GALR2 blocker: GALR2 antagonists in receptor-expressing cells, primary screen. inhibition, % at 4 µM. 0.39% of 140,000 active. Galanin receptor type 2 (Homo sapiens), O43603. antagonist mode. AID 828, 2007; in the data active = inhibition above about 27%;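 also: cells stimulated with galanin 1-16 at roughly its EC80; 0% = agonist challenge control and 100% = basal control without agonist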
# S1P2 ag: S1P2 receptor agonists, primary screen, cell-based; Sphingosine 1-phosphate receptor 2 (Homo sapiens), O95136; S1P2-expressing cell line, agonist reporter read-out; activation, % at 4.5 µM; 0.46% of 97,000 active; in the data active = activation above about 16%;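 also: 0% = vehicle low control and 100% = maximal reference agonist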
# PostGolgi ctrl: growth inhibition of yeast control strain, primary screen, counter-screen for post-Golgi transport modulator project; efflux-deficient yeast background strain, growth absorbance A615, 16 h; inhibition, % at 10 µM; 5% of 98,000 active; AID 738, 2007
# * hit, by the source's call; . = no result shown. The full list was thinned out, with hits kept by preference. Rule as the data show it, unless noted: active = inhibition above about 30%; inactive = the rest.
SMILES,GALR2 agonist,PostGolgi yeast,S1P2 antag,GALR2 blocker,S1P2 ag,PostGolgi ctrl
Cc1ccc(-c2nnc(Oc3ccc(NC(=O)c4ccccc4)cc3)c3ccccc23)cc1,1,.,.,-12,.,.
CCOc1ccccc1C(=O)Nc1ccc2nc(N3CCN(c4ncccn4)CC3)cc(C)c2c1,1,.,20,-5,14,.
CCCCCCCCC[n+]1cccc2c3ccccc3ccc21,0,11,48*,2,-3,98*
CCOC(=O)c1c(NC(=O)CSc2nnc(Cc3ccccc3)o2)sc(C)c1C,-1,.,-6,4,-5,.
CC1=C(C(=O)NC2CCCC(C)C2C)C2(CCCCC2)OC1=O (configuration not stated),0,-5,4,2,-3,1
Cc1sc2nc(SCc3nnc(-c4cccs4)o3)n(C3CCCC3)c(=O)c2c1C,-1,26,11,-1,-7,30*
COc1ccc(S(=O)(=O)Nc2ccccc2OC)cc1C,-1,-1,4,20,-2,9
COc1ccc(Cn2c3ccc(OC)cc3c3nc4ccccc4nc32)cc1,-2,.,.,-7,.,.
O=C(Nc1ccc(OC(F)(F)C(F)F)c(NC(=O)c2cccc(F)c2)c1)c1cccc(F)c1,0,.,.,-17,.,.
CN(C(=O)/C(N=Nc1cccc(C(F)(F)F)c1)=C(\O)C(F)(F)F)c1ccccc1,-2,4,4,14,-11,38*
COc1cc(OC)cc(-c2nnc(SCC(=O)N3CCCC3)o2)c1,-2,5,2,8,-4,35*
CCn1c(N2CCN(C(=S)NCCc3ccccc3)CC2)nc2ccccc21,-1,4,-8,-1,-8,31*
CCC(C)NS(=O)(=O)c1ccc(NS(C)(=O)=O)cc1 (configuration not stated),-1,48*,-22,3,-7,19
O=C(N1CCN(c2ccccn2)CC1)N1c2ccccc2Sc2ccccc21,3,2,-6,-3,9,85*
COc1cccc(C2C(C(=O)Nc3nc4ccccc4s3)=C(C)NC3=C2C(=O)CC(C)(C)C3)c1OC (configuration not stated),6,11,-17,1,11,24
COc1cc(C2C(C#N)=C(C)NC3=C2C(=O)c2ccccc23)cc(OC)c1OC (configuration not stated),-2,3,-2,31*,7,7
COc1ccc(/C=N/NC(=O)c2cccc([N+](=O)[O-])c2)cc1OC(=O)c1ccccc1,-3,-13,29,9,-9,33*
O=C(N/N=C/c1cccs1)c1cc(-c2cccc3ccccc23)n[nH]1,0,.,.,-2,.,.
CCc1cc2c(=O)c(-c3nc4ccccc4[nH]3)coc2c(CN2CCC(C)CC2)c1O,-3,.,13,11,-8,.
Cc1cc(C)nc(N/C(=N\S(=O)(=O)Cc2ccccc2)Nc2ccc(F)c(Cl)c2)n1,0,.,.,2,.,.
CCOC(=O)c1c(C)[nH]c(C)c1C(=O)COC(=O)/C=C/c1ccc(Cl)cc1,-1,.,.,-8,.,.
COC(=O)c1ccccc1NC(=O)CNc1cc(Cl)ccc1N1CCOCC1,0,6,0,12,-4,35*
O=[N+]([O-])c1cc(Cl)cc(/C=N\Nc2ccccn2)c1O,-3,80*,-9,9,-2,19
CCOc1cc2c(cc1OCC)C(c1ccccc1)N(c1ccccc1)C(=O)C2 (configuration not stated),0,.,.,-2,.,.
O=C(Nc1cccc(Cl)c1)c1cc(S(=O)(=O)NCCc2ccc(Cl)cc2)ccc1F,-3,.,.,-17,.,.
SMILES,GALR2 agonist,PostGolgi yeast,S1P2 antag,GALR2 blocker,S1P2 ag,PostGolgi ctrl
OCc1cn(-c2ccccc2)nc1-c1ccc2c(c1)OCCO2,1,-7,-6,-10,4,13
COc1ccc(N(C(=O)c2ccco2)S(=O)(=O)c2cc(Cl)c(Cl)cc2Cl)cc1,-1,-1,-1,-4,-3,31*
Oc1ccccc1-c1nc(N2CCN(Cc3ccccc3)CC2)c2ccccc2n1,-2,-5,8,14,-5,42*
CC(c1ccco1)N(C(=O)c1cccs1)c1ccccn1 (configuration not stated),0,3,9,14,-4,41*
Cc1ccc(OCc2nc(C#N)c(NCc3ccco3)o2)cc1,-1,1,-4,8,0,27
Cc1cc(C)n2c(Nc3ccc4c(c3)OCCO4)c(-c3ccccc3)nc2n1,1,10,3,-4,-4,44*
C=C(Cl)COc1ccc2c(CC)cc(=O)oc2c1,-2,-8,6,-3,-5,7
Cc1ccc(C2Oc3ccccc3C3=C2C(c2cccs2)n2ncnc2N3)cc1 (configuration not stated),-1,18,-2,5,3,39*
CCCS(=O)(=O)N1CCCC(C(=O)NCCN(CC)CC)C1 (configuration not stated),-2,5,9,10,-5,33*
Cc1ccc(SCCOCCN2CCc3ccccc3C2)cc1,0,.,.,1,.,.
Cc1nc(N2CCN(S(=O)(=O)c3cccc4nonc34)CC2)c2c3c(sc2n1)CCCC3,0,25,.,-6,.,59*
c1ccc(-c2oc3ncnc(NCCN4CCOCC4)c3c2-c2ccccc2)cc1,-1,15,-30,-18,1,92*
O=[N+]([O-])c1cccc(-c2ccc(/C=N/NC(=S)Nc3ccccc3)o2)c1,-3,-13,8,-1,-9,48*
CCCNS(=O)(=O)c1ccc(OCC(=O)N2CCC(C(=O)OCC)CC2)cc1,0,-7,8,-9,-4,31*
O=C(NC1CCCCC1)C12CC3CC(CC(Cl)(C3)C1)C2,-3,.,.,-3,.,.
CCCNC(=O)Cn1c(=O)/c(=C\c2ccc(-c3ccc([N+](=O)[O-])cc3)o2)s/c1=C\C(=O)C(C)(C)C,0,.,.,2,.,.
Cc1ccc(Cl)cc1NC(=O)COC(=O)C12CC3CC(CC(C3)C1)C2,1,12,-24,-14,-5,36*
Cc1ccc(S(=O)(=O)c2nc(Nc3nccs3)sc2Cl)cc1,0,-9,-13,-1,-2,52*
Cc1ccc(Sc2c(O)c3ccccc3n(C)c2=O)cc1,-1,.,.,2,.,.
Cn1cnc([N+](=O)[O-])c1Oc1ccc2ccccc2c1,-2,.,.,1,.,.
Nc1nonc1C(=O)NCCNS(=O)(=O)c1ccc(F)cc1,-1,.,.,0,.,.
CCOc1ccc(Cl)cc1S(=O)(=O)n1cnc2cc(C)c(C)cc21,-2,-10,0,-8,-5,40*
CCn1cc(C(=O)Nc2ccc(OC)c(OC)c2)c2cc(OC)c(OC)cc2c1=O,0,-2,-34,-8,22*,-1
O=C(NCc1ccco1)c1ccc(COc2cc(Cl)ccc2Cl)cc1,-1,.,.,0,.,.
COC(=O)N/N=C/c1cn(Cc2c(Cl)cccc2Cl)c2ccccc12,-1,.,.,6,.,.
CCCNC(=O)CN(c1ccc(F)cc1)S(=O)(=O)c1ccc2c(c1)OCCO2,-3,-1,10,9,-6,0
